TDP1 cell noCPT = qHTS for Inhibitors of human tyrosyl-DNA phosphodiesterase 1 (TDP1): qHTS in cells in absence of CPT; Potency, µM (highest dose often 46.2 µM), for inactives: top-dose activity change, negative = growth inhibition, usual class: inhibitors; DT40 Tdp1-/- hTDP1 cells, no CPT, ATP luminescence, 48 h; AID 686978, 2013; hit rate 15% among 420,000; note: nearly all actives have a fitted effect of over 55% in size
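Stably hTDP1-transfected Tdp1-null chicken DT40 cells were treated with library compounds minus camptothecin and grown for at least 48 hr at 37 °C, after which cellular ATP was quantified by luminescence.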
PLK1 PBD block = qHTS for Inhibitors of PLK1-PDB (polo-like kinase 1 - polo-box domain): Primary Screen | Serine/threonine-protein kinase PLK1 (Homo sapiens), P53350 | Plk1 PBD binding of FITC phosphopeptide, fluorescence polarization | hit rate 2.8% among 360,000 | Potency, µM, for the others: max response, negative = inhibition, hits mostly inhibitors; note: series mostly up to about 57 µM; nearly all actives have a fitted effect of over 65% in size
DT40 TDP1 CPT = qHTS for Inhibitors of human tyrosyl-DNA phosphodiesterase 1 (TDP1): qHTS in cells in presence of CPT; chicken DT40 Tdp1-/-;hTDP1 cells + 20 nM CPT, ATP luminescence, 48 h; Potency, µM (titrated, usually from 46.2 µM), without a hit: top-dose activity change, negative = growth inhibition, actives largely listed as inhibitors; hit rate 12% among 420,000; AID 686979, 2013; note: nearly all actives have a fitted effect of over 55% in size
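Cell growth measured by CellTiter-Glo luminescence after a minimum 48 h, 37 C compound exposure with 20 nM CPT in Tdp1-knockout DT40 cells stably expressing hTDP1, seeded 400/well; qHTS titration format.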
KAT2A inh = qHTS Assay for Inhibitors of GCN5L2; AID 504327, 2011; Histone acetyltransferase KAT2A (Homo sapiens), Q92830; Potency, µM (doses to about 58.9 µM), without a hit: at the top dose activity change, negative = inhibition, hits mostly inhibitors; hit rate 0.21% among 390,000; GCN5L2 HAT assay, ThioGlo1 CoA-SH fluorescence
Target sequence (Q92830 whole entry, looked up): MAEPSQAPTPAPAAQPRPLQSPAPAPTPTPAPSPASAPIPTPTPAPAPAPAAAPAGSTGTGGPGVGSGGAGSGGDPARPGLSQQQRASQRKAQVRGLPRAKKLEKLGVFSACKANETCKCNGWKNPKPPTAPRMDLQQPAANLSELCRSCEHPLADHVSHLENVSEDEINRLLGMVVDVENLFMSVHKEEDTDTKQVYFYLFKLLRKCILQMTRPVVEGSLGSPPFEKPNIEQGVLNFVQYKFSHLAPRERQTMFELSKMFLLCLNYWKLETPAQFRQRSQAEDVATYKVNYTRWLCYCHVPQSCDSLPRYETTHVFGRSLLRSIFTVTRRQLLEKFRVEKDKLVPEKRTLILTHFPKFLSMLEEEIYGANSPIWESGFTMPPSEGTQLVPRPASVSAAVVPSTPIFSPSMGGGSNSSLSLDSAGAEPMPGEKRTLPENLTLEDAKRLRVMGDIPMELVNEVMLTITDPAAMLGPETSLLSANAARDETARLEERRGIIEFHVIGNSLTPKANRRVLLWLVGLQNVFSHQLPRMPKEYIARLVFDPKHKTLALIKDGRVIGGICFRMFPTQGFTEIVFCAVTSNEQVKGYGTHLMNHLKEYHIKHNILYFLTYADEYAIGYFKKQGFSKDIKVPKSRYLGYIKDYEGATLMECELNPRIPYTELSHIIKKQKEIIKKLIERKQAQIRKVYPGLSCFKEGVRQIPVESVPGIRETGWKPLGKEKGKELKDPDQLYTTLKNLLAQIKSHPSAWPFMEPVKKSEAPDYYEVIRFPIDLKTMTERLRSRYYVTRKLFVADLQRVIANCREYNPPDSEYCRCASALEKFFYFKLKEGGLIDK
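qHTS, 1536-well. 20nM enzyme, pH 7.5 HEPES/EDTA/Tween-20 buffer; 15 min compound preinc., RT. Start: 75uM H3(1-25), 70uM AcCoA, 50uM ThioGlo1. Read Ex340/Em540 at t=0 (autofluorescence flag) and t=20 min.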
TDP1 block = qHTS Assay for Inhibitors of Tyrosyl-DNA Phosphodiesterase (TDP1); Tyrosyl-DNA phosphodiesterase 1 (Homo sapiens), Q9NUW8; recombinant TDP1, AlphaScreen DNA substrate cleavage; Potency, µM (doses to about 130 µM), for inactives: top-dose activity change, negative = inhibition, hits mostly inhibitors; hit rate 0.28% among 350,000; note: nearly all actives have a fitted effect of over 40% in size
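Steps: enzyme plus compound, 15 min RT; add biotin/phosphotyrosine-FITC oligonucleotide (15 nM final), react 5 min; add donor/acceptor beads (10 ug/ml final), 10 min; read AlphaScreen. Tdp1 at 1 nM final.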
VDR inh = Inhibitors of the vitamin D receptor (VDR): qHTS | Vitamin D3 receptor (Homo sapiens), P11473 | VDR-SRC2-3 peptide fluorescence polarization, 2 h | Potency, µM, for inactives: max response, negative = inhibition, most hits filed as inhibitors | hit rate 0.93% among 400,000
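After 23 nl compound addition and a short centrifugation, plates sat for 2 hours at ambient temperature; polarization of fluorescence then indicated loss of VDR binding to peptide SRC2-3.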
* marks the source's active call; other numbers are inactive results; u = inconclusive; x = no result shown; [ ] = remark or other dose. A selection: hits, their analogues and other compounds. The true share with any hit is near 18%. Calls come from the whole dose curve; as a rule, active = well fitted curve in the direction sought with a large enough effect; inconclusive = small, poorly fitted or top-dose-only effect, or another doubt; inactive = no such curve, though single readings can be large; an effect the other way counts as inactive or inconclusive. % is set by controls: 0 for no effect and ±100 for the full control effect; potency is the fitted concentration of half-maximal effect.

SMILES | TDP1 cell noCPT | PLK1 PBD block | DT40 TDP1 CPT | KAT2A inh | TDP1 block | VDR inh
O=C(O)c1nn(CCOc2cccc(Br)c2)c(=O)c2ccccc12 | 5% | -2% | 10% | -8% | x | -11%
CC1CCN(c2ccccc2NC(=S)NC(=O)c2ccco2)CC1 | 29µM* | -7% | u | x | x | -10%
COc1cc2c(cc1OC)CN(c1ccc(C(F)(F)F)cn1)CC2 | 16µM* | -16% | u | -8% | -2% | u
O=c1c2c3c(sc2nc2n1CCCCC2)CCC3 | -28% | -2% | 5% | u | 7% | -16%
COc1ccc(NC2=NCC(Cc3ccc(Br)cc3)S2)cc1 (centres undefined) | 26µM* | -15% | u | -12% | 0% | 33%
COc1ccc(-n2nnnc2S(=O)(=O)Cc2ccc(C(=O)O)cc2)cc1 | 16µM* | 30µM* | 15µM* | -15% | 4% | u
CCNc1nc(NC#N)nc(SCC(=O)OCC)n1 | 1% | 0% | 5% | -5% | 0% | 1%
O=C(N/N=C/c1ccsc1)c1cc(-c2cccs2)nc2ccccc12 | 8.2µM* | -5% | 10µM* | -17% | -2% | -1%
COc1cc2nc(CCc3ccccc3)oc(=O)c2cc1OC | 2% | -5% | 1% | -4% | 0% | -11%
CCOc1cc(OCC)c(C(C)=O)cc1OCC | -6% | -4% | u | 0% | 1% | 1%
COc1ccc(C(=O)/C=C/c2ccc(N(C)C)cc2)c(OC)c1 | 10µM* | 50% | 7.3µM* | -9% | 1% | -22%
Cc1cc(C)c(OCCn2ccnc2)c(C)c1 | 5.2µM* | 1% | 6.5µM* | -11% | x | -12%
NC(=O)c1ccc2c(=O)n3c(-c4cc(Cl)c(N)c(Cl)c4)csc3nc2c1 | 18µM* | -22% | 16µM* | -4% | 79µM* | -18%
CCCCNC(=O)Cn1c(SCc2ccccc2C)nc2ccncc21 | u | x | -11% | x | 1% | -2%
Cc1ccc(-c2nc3cc(C)c(Br)c(C)n3c2CC(C)(C)C)cc1 | 16µM* | -3% | 9.2µM* | x | x | x
Cc1cc(NCc2ccccc2)c2ccccc2n1 | 21µM* | 3% | 21µM* | -12% | 3% | 9%
COc1ccc(NC(=O)Nc2ccccc2OCc2cc(=O)n3ccccc3n2)c(OC)c1 | u | x | u | -12% | 5% | 20%
O=S(=O)(c1ccc(F)cc1)N1CCN(c2nc(-c3ccc(F)cc3)nc3cc(Cl)ccc23)CC1 | x | x | x | x | 0% | -3%
CCOc1ccc(NS(=O)(=O)c2ccc(C(=O)N3CCCC(C)C3)cc2)cc1 (centres undefined) | 16µM* | -4% | 16µM* | -23% | x | 7%
O=C1[C@H](Cc2ccccc2)NC/C=C\C[C@@H](c2ccc(Cl)cc2)N1Cc1ccccc1 | 11µM* | x | 13µM* | x | x | x
COc1cc(CN2CCC(CO)(Cc3cccc(C(F)(F)F)c3)CC2)ccc1F | 23µM* | 1% | 21µM* | -4% | 8% | -13%
NC(=O)C1CCCN(C(=O)CN2C(=O)NC(c3ccccc3)(c3ccccc3)C2=O)C1 (centres undefined) | -26% | 2% | -5% | -4% | 2% | -3%
COc1cccc(CN(C)C(=O)Cc2c[nH]c3ccccc23)c1 | -15% | 2% | -26% | -21% | 2% | 18%
Cn1c(=O)cc(SCC(=O)NCc2ccc(F)cc2)c2ccc(Cl)cc21 | 3.3µM* | x | 2.6µM* | -3% | -5% | -15%
O=C(Nc1cccc(Br)c1)Nc1nc2c(s1)CCCCCC2 | 8.2µM* | x | 7.3µM* | -4% | 5% | -7%
SMILES | TDP1 cell noCPT | PLK1 PBD block | DT40 TDP1 CPT | KAT2A inh | TDP1 block | VDR inh
COc1ccccc1-c1cc(C(F)(F)F)nc(N2CCCCC2)n1 | 1% | -1% | -6% | -5% | -1% | -10%
CN(C)CCNc1c2c(nc3nnnn13)CCCC2 | -1% | 1% | -5% | -4% | 3% | -18%
CC(=O)c1ccc(N2CCN(C(=O)c3cc(S(=O)(=O)N4CCCCCC4)cn3C)CC2)cc1 | u | x | u | -3% | -1% | 8%
COc1ccc(/C=C2/C(=O)N(c3nc4ccccc4s3)N=C2CSc2ccc(Cl)cc2)cc1 | u | 8.4µM* | -28% | 25% | 7% | -3%
COCCNc1cc(N2CCN(C3CCCCC3)CC2)c2noc3c2c1C(=O)c1ccccc1-3 | 16µM* | x | 18µM* | 0% | 6% | -29%
Cc1cc(O)c(C=O)c2c1C(=O)Oc1c(COC(=O)/C=C/C(=O)O)c(O)c(C(=O)O)c(C)c1O2 | -16% | x | -5% | 20µM* | 40µM* | 6.3µM*
CCCS(=O)(=O)NCc1c(C)ncc2c1CCN(C(=O)/C=C/c1cccc(Cl)c1)C2 | -20% | x | 5%[9.04 µM] | x | x | x
COCCCn1c(=O)c2sccc2n2c(CCCC(=O)Nc3cccc(C(F)(F)F)c3)nnc12 | 21µM* | x | 16µM* | -4% | -3% | 5%
O=C(NCc1ccc(Cl)cc1)c1ccc(CNS(=O)(=O)c2ccc(F)cc2)cc1 | -4% | x | -19% | -9% | 5% | 14%
COc1ccc(S(=O)(=O)NCCc2sc(C)nc2C)cc1 | x | x | x | 2% | 1% | -7%
COc1ccccc1-c1cc(C(F)(F)F)nc(S(=O)(=O)CCCC(=O)NC(C)C)n1 | 3.3µM* | u | 2.3µM* | u | -1% | u
Cc1cccc(N2CC(C(=O)Nc3ccc(S(=O)(=O)N4CCCCC4)cc3)CC2=O)c1C (centres undefined) | u | -4% | u | -10% | 9% | 20%
COc1ccc(/C=C/c2ccc3ccccc3[n+]2C)cc1OC | 18µM* | -2% | 13µM* | -6% | x | -10%
NC1=NC(=O)/C(=C\c2cc([N+](=O)[O-])ccc2Cl)S1 | u | -6% | -26% | -8% | 8% | 3%
Oc1ccc2ccccc2c1CN1CCCCC1 | -12% | -27% | 21% | x | x | -11%

Screening data deposited in PubChem by National Center for Advancing Translational Sciences (NCATS).
